Screening results deposited in PubChem by National Center for Advancing Translational Sciences (NCATS).
Only some compounds are listed: those with a hit (about 14% of all), similar ones and a draw of the others.
Pf growth 96h – inhibits malaria parasite growth, 96 h; P. falciparum luciferase reporter growth, 96 h; Potency, µM (top dose mostly 28.7 µM), without a hit: at the top dose activity change, negative = inhibition, most hits filed as inhibitors; hit rate 6.9% among 320,000; AID 504834; further: potency means the concentration at half of the fitted maximal effect
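P. falciparum expressing integrated firefly luciferase grown in erythrocytes (2% hematocrit, 0.05% parasitemia final) with compounds for 96 hours at 37 C, 5% CO2. Growth inhibition read as loss of luminescence after adding luciferase detection reagent.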
HCV inhibitor – blocks hepatitis C virus. Huh7.5.1 HCVcc-Cre infection, luciferase reporter, 44 h. AID 651820. Potency, µM (series often up to 41.8 µM), for the others: at the highest dose activity change, negative = inhibition, most hits filed as inhibitors. hit rate 3.4% among 340,000; further: potency means the concentration at half of the fitted maximal effect
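Cells (1,000/well) were plated 4 h before compound, then infected with HCVcc-Cre virus (~0.5 moi). After 44 h further culture, infection was read as luciferase luminescence following a 15 min substrate incubation at room temperature.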
LASV entry inh – blocks Lassa virus binding to or entry into cells. Lassa virus pseudotype entry inhibition, cell reporter. Potency, µM (titrated, usually from 37.9 µM), for the others: at the highest dose activity change, negative = inhibition, usual class: inhibitors. hit rate 1.2% among 300,000; calls by dose curve; tested in HEK293 cells; further: potency means the concentration at half of the fitted maximal effect; nearly all actives have a fitted effect of over 50% in size
HCMV inh – inhibitors of human cytomegalovirus; activity change, negative = inhibition, % at 57.5 µM; HFF cells, HCMV-luciferase reporter, 72 h; hits give low values; hit rate 4.5% among 410,000; in the data active means activity change below about -60%; inconclusive means no clear call, values can overlap the other calls; inactive means above about -39%
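Inhibition of viral replication was scored as loss of reporter luminescence in HFFs infected with HCMV-luciferase (MOI 1 PFU/cell) for 72 h; compounds tested at 2 doses, normalized to buffer and Salinomycin controls.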
Marburg entry inh – Marburg virus entry inhibition; Marburg virus pseudotyped entry inhibition, cell reporter; Potency, µM (doses to about 37.8 µM), inactives show at the top dose activity change, negative = inhibition, actives largely listed as inhibitors; hit rate 1.8% among 300,000; calls by dose curve; tested in HEK293 cells; further: potency means the concentration at half of the fitted maximal effect
Pf growth 48h – P. falciparum growth inhibition at 48 hours (one generation); P. falciparum luciferase growth in erythrocytes, 48 h; Potency, µM (titrated, usually from 28.7 µM), for inactives: at the highest dose activity change, negative = inhibition, actives largely listed as inhibitors; hit rate 5.9% among 310,000; AID 504832; further: potency means the concentration at half of the fitted maximal effect
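Luciferase-expressing parasites in RBCs, 2% Hct / 0.1% parasitemia final; RPMI 1640 + 0.5% Albumax; 37 C, 5% CO2, one generation; luminescence read-out, lower signal = inhibition.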
Numbers without * were called inactive; u = inconclusive; x = no result given; [ ] = dose if it differs, or a comment. Unless noted, the call rests on the fitted dose curve; in most records, active means well fitted inhibition curve with a large enough effect; inconclusive means small, poorly fitted or top-dose-only effect, or another doubt; inactive means no such curve, though single readings can be large or run the other way. On the % scale 0 is the no-effect control and ±100 the full control effect.

SMILES	Pf growth 96h	HCV inhibitor	LASV entry inh	HCMV inh	Marburg entry inh	Pf growth 48h
Cc1ccc(NC(=O)C2CCN(S(=O)(=O)c3cccs3)CC2)cc1	u	2%	u	-28	u	u
CN(C)C(=O)Oc1ccc(C(=O)c2ccccc2)cc1	x	16%	22%	37	1%	102%
CCOc1ccc(C(=O)N2CCC(C(=O)c3ccc4c(c3)OCCO4)CC2)cc1	69%	10µM*	-20%	u	-16%	-16%
COc1cc(CNC(=O)c2cc(-c3cc(F)ccc3OC(C)C)n[nH]2)cc(OC)c1	x	x	x	10	x	x
CN1CCN(C(=S)c2ccc(OCC(=O)Nc3cccc(C(F)(F)F)c3)cc2)CC1	134%	u	u	-63*	u	-25%
COc1cccc(NC(=O)C2CC(=O)N(c3ccc(Br)cc3)C2)c1 (stereo unspecified)	x	x	-2%[46.1 µM]	-11	-9%[46.1 µM]	x
COCCn1c(SCC(=O)Nc2ccc(S(=O)(=O)N3CCOCC3)cc2)nc2ccccc21	47%	-28%	-8%	-18	-12%	10µM*
CCCCCn1c(CN2CCN(Cc3ccccc3)CC2)nc2c1c(=O)n(C)c(=O)n2C	u	-15%	-7%	12	-24%	8.3µM*
CN1CCCC1c1cccnc1 (stereo unspecified)	x	11%	x	5	x	x
COc1ccc(/C=N/NC(=O)c2sccc2OCc2ccc(F)cc2)cc1OC	12µM*	-16%	-37%	-36	u	u
C/C(=N\Nc1cc(C)nc(-c2ccccc2)n1)c1cccc([N+](=O)[O-])c1	0.41µM*	u	x	-2	x	12µM*
O=C(CSc1nncn2c1cc1occc12)Nc1ccccc1C(F)(F)F	x	x	0%[46.1 µM]	u	x	x
OC1(c2cccc(C(F)(F)F)c2)CCN(Cc2nnnn2Cc2ccccc2)CC1	87%	6%	-28%[46.1 µM]	-20	u	-24%
COc1ccc(N2CCN(c3cc(C)nc4ccc(OC)cc34)CC2)cc1	u	6.3µM*	u	-3	u	13µM*
CCCCOCCCn1c(N)c(C(=O)OC(C)COC)c2nc3ccccc3nc21 (stereo unspecified)	u	u	2%	0	u	4.7µM*
COCCCn1c(SCC(=O)NC2CCS(=O)(=O)C2)nnc1-c1ccc(Cl)cc1 (stereo unspecified)	23%	3%	x	36	x	13%
COc1cc(CCCN2CCNC[C@H]2Cc2cccc3ccccc23)cc(OC)c1OC	x	u	x	4	x	x
Cc1ccc(-c2csc(NC(=O)/C=C/c3cccs3)n2)cc1C	u	11µM*	13%	39	u	u
Cc1cccc(C(=O)Nc2ccc(C(=O)OCc3cc(=O)n4nc(C5CC5)sc4n3)cc2)c1	x	x	3.2µM*	-10	x	x
CCCCC(CC)CN1CN(CC(CC)CCCC)CC(C)(N)C1 (stereo unspecified)	x	20%	x	14	x	x
Cc1cc(C)cc(NC(=O)CSc2nccn2C2CCCC2)c1	x	x	16%[46.1 µM]	36	x	x
O=C(CSc1nc2c(c(=O)[nH]1)CN(Cc1ccc(F)cc1)CC2)Nc1cccc(C(F)(F)F)c1	x	x	8%[46.1 µM]	-32	u	x
CCCCCCn1c(=O)c(C(=O)Nc2nc(CC(=O)OCC)cs2)c(O)c2ccccc21	-1%	u	u	2	u	12µM*
Cc1ccc(S(=O)(=O)c2nnn3c2nc(Nc2ccc(C(C)C)cc2)c2sccc23)cc1C	x	x	u	6	x	x
O=C(CSc1nc2c(cnn2-c2cccc(Cl)c2)c(=O)[nH]1)NCCC1=CCCCC1	6%	6%	x	-2	x	-12%
C=C(C)c1cccc(C(C)(C)NC(=O)NCc2ccc(OC)c(OC)c2)c1	4%	11µM*	0%	-35	u	-12%
CCOC(=O)C1=C(C)NC(C)=C(C(=O)OCC)C1c1ccccc1C=CC(=O)OC(C)(C)C	8.5µM*	x	x	x	x	13µM*
CCc1noc(-c2ccc(N(C)Cc3ccc(OC)cc3)c([N+](=O)[O-])c2)n1	x	x	7%[46.1 µM]	-7	7%[46.1 µM]	x
Cc1nc2ccc(NC(=O)C3CCN(S(=O)(=O)c4cccs4)CC3)cc2s1	9.3µM*	u	u	-23	u	u
Cc1cc(C)nc(SCCn2c(N(C)Cc3ccccc3)nc3c2c(=O)n(C)c(=O)n3C)n1	u	-17%	-10%	31	4%	7.4µM*
